Residue numbers refer to the chain shown, from its start. In all, about 5,800 sequences were measured (“enrichment r”: median about 0.68, highest 2% from about 11 on). The list comes from a sample in which the highest values are over-represented; it also holds similar and randomly drawn sequences.
B1: chr1:203709306:203709407:+|CDS|ENSG00000058668|msi1|total|mutant (ssRNA)
RNA: GGGAGUUCUACAGUCCGACGAUCUCCAGAGAAGGAGGGAGGCCUGCCUCGGCAGGUGGGCAACAAGACCGAGUGUGCUCUGCCCGGCUUUGUCACAGAUCUGAAGCAGGAUUAUCAGGCUGUGCGUAAUGAAGUGCCCGAGGACAACAGAGGAUUGAGCAUCA
B2: chr1:225789428:225789553:+|3pUTR|ENSG00000143742|unk|FALSE|unique (ssRNA)
RNA: GGGAGUUCUACAGUCCGACGAUCUUAGAGAAAGUGUUGGGACAGAAAGUACUUUAUGUAACUAAGUGGGCUGUUCAGAAGCUUAGAGGUCAUUUUUUGUAAUUUUCUUUUUAAUUACUUUAGAGAGCUAGGGAUGCAAAUGUUCAACAGAGGAUUGAGCAUCA
B3: chr22:27980698:27980799:-|3pUTR|ENSG00000100154|unk|total|mutant (ssRNA)
RNA: GGGAGUUCUACAGUCCGACGAUCUAACCAUUAAUUUAUUUUAUAAAGAAAGGAAAUGCUGAAAGUCGUAUCCGUACUGAGUUCCGUUGGAGAAUUCCGAUAAGUAAGUAUCUUUCCGGUAAUUCUAAAAUUAAAAUCCUACCCCAACAGAGGAUUGAGCAUCA
B4: ENSG00000124766:be:win_3501|3pUTR|ENSG00000124766|bound_else_gene|NA|bound_elsewhere_windowed (ssRNA)
RNA: GGGAGUUCUACAGUCCGACGAUCAACUUGUAAACCACAUCUUUUUUGCACUUUUUUUAUAAGCAAAAACGUGCCGUUUAAACCACUGGAUCUAUCUAAAUGCCGAUUUGAGUUCGCGACACUAUGUACUGCGUUUUUCAUUCUCAACAGAGGAUUGAGCAUCA
B5: chr10:60791946:60792061:+|CDS|ENSG00000170312|unk|FALSE|unique (ssRNA)
RNA: GGGAGUUCUACAGUCCGACGAUCGUCAGCUCGUUACUCAACUCCAGUUGACAUUUGGAGUAUAGGCACCAUAUUUGCUGAACUAGCAACUAAGAAACCACUUUUCCAUGGGGAUUCAGAAAUUGAUCAACUCUUCAGGAUUUUCAACAGAGGAUUGAGCAUCA
B6: chr19:13098382:13098626:+|3pUTR|ENSG00000008441|msi1|FALSE|unique (ssRNA)
RNA: GGGAGUUCUACAGUCCGACGAUCACGCAGUAUAUACGAGUAUCUCUAUAUAUAGUACUAAUGGAUUUGGUGUGCUUCCCCCUUAGCGUCCCCCUCCCUCUGCUCCUCCUCCUUCAGCCUGGUCUCCCCCUCUUCUCUGCCCUCCAACAGAGGAUUGAGCAUCA
B7: chr6:132743869:132744491:-|three_prime_utr|ENSG00000112303|control|control|control (ssRNA)
RNA: GGGAGUUCUACAGUCCGACGAUCAUGUGGGACCAGCAAUUCAGCAAUAACUUACCUGCUAAUAUUCAUAUUAUUAAUGAUCAUAGCUUUGCAAAAUAUUGUAAUGUUAUAGGGCGUCUCUUUAUCACUCAGCUUCUGCAUCAUCAACAGAGGAUUGAGCAUCA
B8: ENSG00000006432:stop:overlap|stop_codon|ENSG00000006432|stop_codon|NA|stop_codon (ssRNA)
RNA: GGGAGUUCUACAGUCCGACGAUCGAGCGGAACUGAACACACACAGGCCUGCCCCUUAUGAGAUCCAGCAGGAGUUCUGGUCUUAGCACGAAAAGGAUUGGGGCGGGCAAGGGGGACAGCCAGCGGAGAUGAGGGGAGCUGGCGCAACAGAGGAUUGAGCAUCA
B9: chr16:1487315:1487970:-|CDS|ENSG00000251692|control|control|control (ssRNA)
RNA: GGGAGUUCUACAGUCCGACGAUCGGGGGAGCUGGCGCAGCUCAAGGCCUGGGUGAGGAAGCUGCAGCGCCGAGGCCGGAAAGUAGACACGCGGCUGCGGGCCUUGGACCUCACCCUGGGCGAGAGGAGCCAGCAGCGGGCCCGCAACAGAGGAUUGAGCAUCA
B10: chr10:52765379:52768136:-|three_prime_utr|ENSG00000165471|control|control|control (ssRNA)
RNA: GGGAGUUCUACAGUCCGACGAUCUUGUUCCUUUUGUGGGCAAUCACUAAAAAUGAUCACUAACAGCACCAACAAAGCAAUAAUAGUAGUAGUAGUAGUUAGCAGCAGCAGUAGUAGUCAUGCUAAUUAUAUAAUAUUUUUAAUCAACAGAGGAUUGAGCAUCA
B11: chr3:112140897:112141281:-|three_prime_utr|ENSG00000172139|control|control|control (ssRNA)
RNA: GGGAGUUCUACAGUCCGACGAUCACUUUUUGCAAAAUUUCCUUGAUUUAAAAUAUUUGUUAUUUUAAAUAUACAAAACAUUUUAGAAAAUCUUAGAGUAAAUUUUAGUCUUAAAGCCAGAAAAUAAGUUUAUAGCCAUCUAGACAACAGAGGAUUGAGCAUCA
B12: chr2:15946816:15946917:+|3pUTR|ENSG00000134323|unk|FALSE|unique (ssRNA)
RNA: GGGAGUUCUACAGUCCGACGAUCUAUAUGCCUUUUUCCUAGCCUGUUUCUUCCUGUUAAUGUAUUUGUUCAUGUUUGGUGCAUAGAACUGGGUAAAUGCAAAGUUCUGUGUUUAAUUUCUUCAAAAUGUAUAUAUUUAGUGCUCAACAGAGGAUUGAGCAUCA
B13: chr6:149410404:149410522:+|3pUTR|ENSG00000055208|unk|FALSE|bound_elsewhere (ssRNA)
RNA: GGGAGUUCUACAGUCCGACGAUCUUAUAUUUCUAUAUGUAUAGUGUAAUAGCCUUUUGUUAACUAAUUUUCUUUUUUCCUUUUAGUAAUUAAGCACGAUCAUGUCCCUUUUUAAGCCUUACCUGAGAGGAACAAUGCCUUAAACAACAGAGGAUUGAGCAUCA
B14: chr6:149410404:149410522:+|3pUTR|ENSG00000055208|unk|total|mutant (ssRNA)
RNA: B13 RNA with U41C, A42C, U49C, A50C, U83C, A84C
B15: chr17:142788:147440:-|three_prime_utr|ENSG00000272636|control|control|control (ssRNA)
RNA: GGGAGUUCUACAGUCCGACGAUCGAGACCUCAGCACCUGCCCAGGGGAAGGGGACACGCCCAUCUGGGAGCAAAGACCCUUCUAGAGGCCAGCCCCGGCUGAGAGGACAGGAGUGUGGGGGCGCCUUGGCGGACAGUGGGAACCAACAGAGGAUUGAGCAUCA

Biological target: T1, UNK ZnF1-6 (called full-length) (human, UniProt Q9C0B0 30-357)
T1 sequence: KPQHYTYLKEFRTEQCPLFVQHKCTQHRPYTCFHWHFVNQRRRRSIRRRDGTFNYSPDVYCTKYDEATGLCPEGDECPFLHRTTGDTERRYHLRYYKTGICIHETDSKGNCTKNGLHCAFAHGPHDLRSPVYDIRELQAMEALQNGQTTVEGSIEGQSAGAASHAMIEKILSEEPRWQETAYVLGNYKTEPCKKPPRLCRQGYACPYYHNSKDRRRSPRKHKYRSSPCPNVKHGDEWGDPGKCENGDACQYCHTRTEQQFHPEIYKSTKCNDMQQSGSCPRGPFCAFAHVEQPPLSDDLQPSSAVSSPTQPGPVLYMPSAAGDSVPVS
Experiment: nsRBNS (natural sequence RNA bind-n-seq); RBNS binding buffer (assumed for nsRBNS): 25 mM Tris pH 7.5, 150 mM KCl, 3 mM MgCl2, 0.01% Triton X-100, 500 ug/ml BSA, 20 U/ml SUPERase-In, 4 C; UNK is unkempt and MSI1 is Musashi-1; names of the RNAs are library labels; protein concentration not given here; high values mean tight binding

Binder | binding signal
B1 | 0.691 enrichment R
B2 | 1.53 enrichment R
B3 | 0.76 enrichment R
B4 | 0.497 enrichment R
B5 | 0.452 enrichment R
B6 | 1.99 enrichment R
B7 | 0.744 enrichment R
B8 | 11.7 enrichment R
B9 | 0.727 enrichment R
B10 | 16.5 enrichment R
B11 | 2.83 enrichment R
B12 | 1.93 enrichment R
B13 | 66 enrichment R
B14 | 4.24 enrichment R
B15 | 0.805 enrichment R

Source: PMC12136788
